From the supplement of paper PMC4466140

biological target: AgAbp1; experiment: SPOT peptide array binding signal intensity (averaged, normalized) (arbitrary units (background-subtracted, floor 0; scale differs between SH3 domains)); higher = stronger binding of the SH3 domain to the peptide
In short: (§1)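 E. coli BL21(DE3) was used to express GST-fused SH3 domains from four yeast species, which were then purified on glutathione Sepharose. These were incubated at 10 μg/ml in TBS-based blocking buffer overnight at 4°C on cellulose membranes carrying synthetic 15-mer peptides, in which cysteines were replaced by serines. Binding signal is the replicate average of normalized, background-subtracted spot intensity, in arbitrary units that differ between domains.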

Binder | SPOT peptide array binding signal intensity
ALFRLSFFFPLDPAY | 90.5

biological target: AgBbc1; experiment: as above
In short: as §1

Binder | SPOT peptide array binding signal intensity
ALFRLSFFFPLDPAY | 59.5

biological target: AgBem1-D1; experiment: as above
In short: as §1

Binder | SPOT peptide array binding signal intensity
ALFRLSFFFPLDPAY | 487

biological target: AgBzz1-D1; experiment: as above
In short: as §1

Binder | SPOT peptide array binding signal intensity
ALFRLSFFFPLDPAY | 204

biological target: AgBzz1-D2; experiment: as above
In short: as §1

Binder | SPOT peptide array binding signal intensity
ALFRLSFFFPLDPAY | 161

biological target: AgCyk3; experiment: as above
In short: as §1

Binder | SPOT peptide array binding signal intensity
ALFRLSFFFPLDPAY | 40.5

biological target: AgFus1; experiment: as above
In short: as §1

Binder | SPOT peptide array binding signal intensity
ALFRLSFFFPLDPAY | 3740

biological target: AgHof1; experiment: as above
In short: as §1

Binder | SPOT peptide array binding signal intensity
ALFRLSFFFPLDPAY | 184

biological target: AgHse1; experiment: as above
In short: as §1

Binder | SPOT peptide array binding signal intensity
ALFRLSFFFPLDPAY | 2470

biological target: AgLsb1; experiment: as above
In short: as §1

Binder | SPOT peptide array binding signal intensity
ALFRLSFFFPLDPAY | 66

biological target: AgLsb4; experiment: as above
In short: as §1

Binder | SPOT peptide array binding signal intensity
ALFRLSFFFPLDPAY | 1960

biological target: AgMyo5; experiment: as above
In short: as §1

Binder | SPOT peptide array binding signal intensity
ALFRLSFFFPLDPAY | 6.5

biological target: AgNbp2; experiment: as above
In short: as §1

Binder | SPOT peptide array binding signal intensity
ALFRLSFFFPLDPAY | 796

biological target: AgRvs167; experiment: as above
In short: as §1

Binder | SPOT peptide array binding signal intensity
ALFRLSFFFPLDPAY | 40.7

biological target: AgSho1; experiment: as above
In short: as §1

Binder | SPOT peptide array binding signal intensity
ALFRLSFFFPLDPAY | 2320

biological target: AgSla1-D1-D2; experiment: as above
In short: as §1

Binder | SPOT peptide array binding signal intensity
ALFRLSFFFPLDPAY | 150

biological target: AgSla1-D3; experiment: as above
In short: as §1

Binder | SPOT peptide array binding signal intensity
ALFRLSFFFPLDPAY | 25.5

biological target: CaAbp1-D1; experiment: as above
In short: as §1

Binder | SPOT peptide array binding signal intensity
ALFRLSFFFPLDPAY | 494

biological target: CaAbp1-D2; experiment: as above
In short: as §1

Binder | SPOT peptide array binding signal intensity
ALFRLSFFFPLDPAY | 621

biological target: CaBbc1; experiment: as above
In short: as §1

Binder | SPOT peptide array binding signal intensity
ALFRLSFFFPLDPAY | 162

biological target: CaBem1-D1; experiment: as above
In short: as §1

Binder | SPOT peptide array binding signal intensity
ALFRLSFFFPLDPAY | 141

biological target: CaBzz1-D1; experiment: as above
In short: as §1

Binder | SPOT peptide array binding signal intensity
ALFRLSFFFPLDPAY | 574

biological target: CaBzz1-D2; experiment: as above
In short: as §1

Binder | SPOT peptide array binding signal intensity
ALFRLSFFFPLDPAY | 416

biological target: CaCyk3; experiment: as above
In short: as §1

Binder | SPOT peptide array binding signal intensity
ALFRLSFFFPLDPAY | 68

biological target: CaFus1; experiment: as above
In short: as §1

Binder | SPOT peptide array binding signal intensity
ALFRLSFFFPLDPAY | 4730

biological target: CaHof1; experiment: as above
In short: as §1

Binder | SPOT peptide array binding signal intensity
ALFRLSFFFPLDPAY | 10

biological target: CaHse1; experiment: as above
In short: as §1

Binder | SPOT peptide array binding signal intensity
ALFRLSFFFPLDPAY | 985

biological target: CaLsb1; experiment: as above
In short: as §1

Binder | SPOT peptide array binding signal intensity
ALFRLSFFFPLDPAY | 79.5

biological target: CaLsb4; experiment: as above
In short: as §1

Binder | SPOT peptide array binding signal intensity
ALFRLSFFFPLDPAY | 278

biological target: CaMyo5; experiment: as above
In short: as §1

Binder | SPOT peptide array binding signal intensity
ALFRLSFFFPLDPAY | 156

biological target: CaNbp2; experiment: as above
In short: as §1

Binder | SPOT peptide array binding signal intensity
ALFRLSFFFPLDPAY | 1460

biological target: CaRvs167; experiment: as above
In short: as §1

Binder | SPOT peptide array binding signal intensity
ALFRLSFFFPLDPAY | 578

biological target: CaRvs167-3; experiment: as above
In short: as §1

Binder | SPOT peptide array binding signal intensity
ALFRLSFFFPLDPAY | 964

biological target: CaSho1; experiment: as above
In short: as §1

Binder | SPOT peptide array binding signal intensity
ALFRLSFFFPLDPAY | 2260

biological target: CaSla1-D1-D2; experiment: as above
In short: as §1

Binder | SPOT peptide array binding signal intensity
ALFRLSFFFPLDPAY | 131

biological target: CaSla1-D3; experiment: as above
In short: as §1

Binder | SPOT peptide array binding signal intensity
ALFRLSFFFPLDPAY | 848

biological target: ScAbp1; experiment: as above
In short: as §1

Binder | SPOT peptide array binding signal intensity
ALFRLSFFFPLDPAY | 81.5

biological target: ScBbc1; experiment: as above
In short: as §1

Binder | SPOT peptide array binding signal intensity
ALFRLSFFFPLDPAY | 9.5

biological target: ScBem1-D1; experiment: as above
In short: as §1

Binder | SPOT peptide array binding signal intensity
ALFRLSFFFPLDPAY | 110

biological target: ScBzz1-D1; experiment: as above
In short: as §1

Binder | SPOT peptide array binding signal intensity
ALFRLSFFFPLDPAY | 218

biological target: ScBzz1-D2; experiment: as above
In short: as §1

Binder | SPOT peptide array binding signal intensity
ALFRLSFFFPLDPAY | 531

biological target: ScCyk3; experiment: as above
In short: as §1

Binder | SPOT peptide array binding signal intensity
ALFRLSFFFPLDPAY | 246

biological target: ScFus1; experiment: as above
In short: as §1

Binder | SPOT peptide array binding signal intensity
ALFRLSFFFPLDPAY | 3920

biological target: ScHof1; experiment: as above
In short: as §1

Binder | SPOT peptide array binding signal intensity
ALFRLSFFFPLDPAY | 2.5

biological target: ScHse1; experiment: as above
In short: as §1

Binder | SPOT peptide array binding signal intensity
ALFRLSFFFPLDPAY | 4160

biological target: ScLsb1; experiment: as above
In short: as §1

Binder | SPOT peptide array binding signal intensity
ALFRLSFFFPLDPAY | 70.2

biological target: ScLsb2; experiment: as above
In short: as §1

Binder | SPOT peptide array binding signal intensity
ALFRLSFFFPLDPAY | 24

biological target: ScLsb3; experiment: as above
In short: as §1

Binder | SPOT peptide array binding signal intensity
ALFRLSFFFPLDPAY | 674

biological target: ScLsb4; experiment: as above
In short: as §1

Binder | SPOT peptide array binding signal intensity
ALFRLSFFFPLDPAY | 104

biological target: ScMyo3; experiment: as above
In short: as §1

Binder | SPOT peptide array binding signal intensity
ALFRLSFFFPLDPAY | 35

biological target: ScMyo5; experiment: as above
In short: as §1

Binder | SPOT peptide array binding signal intensity
ALFRLSFFFPLDPAY | 62.8

biological target: ScNbp2; experiment: as above
In short: as §1

Binder | SPOT peptide array binding signal intensity
ALFRLSFFFPLDPAY | 802

biological target: ScPex13; experiment: as above
In short: as §1

Binder | SPOT peptide array binding signal intensity
ALFRLSFFFPLDPAY | 116

biological target: ScRvs167; experiment: as above
In short: as §1

Binder | SPOT peptide array binding signal intensity
ALFRLSFFFPLDPAY | 91.7

biological target: ScSho1; experiment: as above
In short: as §1

Binder | SPOT peptide array binding signal intensity
ALFRLSFFFPLDPAY | 2780

biological target: ScSla1-D1-D2; experiment: as above
In short: as §1

Binder | SPOT peptide array binding signal intensity
ALFRLSFFFPLDPAY | 120

biological target: ScSla1-D3; experiment: as above
In short: as §1

Binder | SPOT peptide array binding signal intensity
ALFRLSFFFPLDPAY | 426

biological target: SpAbp1-D1; experiment: as above
In short: as §1

Binder | SPOT peptide array binding signal intensity
ALFRLSFFFPLDPAY | 303

biological target: SpBbc1; experiment: as above
In short: as §1

Binder | SPOT peptide array binding signal intensity
ALFRLSFFFPLDPAY | 57.2

biological target: SpBzz1-D1; experiment: as above
In short: as §1

Binder | SPOT peptide array binding signal intensity
ALFRLSFFFPLDPAY | 838

biological target: SpBzz1-D2; experiment: as above
In short: as §1

Binder | SPOT peptide array binding signal intensity
ALFRLSFFFPLDPAY | 6.5

biological target: SpCyk3; experiment: as above
In short: as §1

Binder | SPOT peptide array binding signal intensity
ALFRLSFFFPLDPAY | 55

biological target: SpHof1; experiment: as above
In short: as §1

Binder | SPOT peptide array binding signal intensity
ALFRLSFFFPLDPAY | 844

biological target: SpHof1-2; experiment: as above
In short: as §1

Binder | SPOT peptide array binding signal intensity
ALFRLSFFFPLDPAY | 230

biological target: SpHof1-3; experiment: as above
In short: as §1

Binder | SPOT peptide array binding signal intensity
ALFRLSFFFPLDPAY | 1850

biological target: SpHse1; experiment: as above
In short: as §1

Binder | SPOT peptide array binding signal intensity
ALFRLSFFFPLDPAY | 2380

biological target: SpLsb1; experiment: as above
In short: as §1

Binder | SPOT peptide array binding signal intensity
ALFRLSFFFPLDPAY | 15.5

biological target: SpLsb4; experiment: as above
In short: as §1

Binder | SPOT peptide array binding signal intensity
ALFRLSFFFPLDPAY | 463

biological target: SpMyo1; experiment: as above
In short: as §1

Binder | SPOT peptide array binding signal intensity
ALFRLSFFFPLDPAY | 91

biological target: SpNbp2; experiment: as above
In short: as §1

Binder | SPOT peptide array binding signal intensity
ALFRLSFFFPLDPAY | 2350

biological target: SpPex13; experiment: as above
In short: as §1

Binder | SPOT peptide array binding signal intensity
ALFRLSFFFPLDPAY | 565

biological target: SpRvs167; experiment: as above
In short: as §1

Binder | SPOT peptide array binding signal intensity
ALFRLSFFFPLDPAY | 131

biological target: SpSla1-D1-D2; experiment: as above
In short: as §1

Binder | SPOT peptide array binding signal intensity
ALFRLSFFFPLDPAY | 8

biological target: SpSla1-D3; experiment: as above
In short: as §1

Binder | SPOT peptide array binding signal intensity
ALFRLSFFFPLDPAY | 192
